Laboratory results as given in PubChem BioAssay (NCATS).
Records with an inconclusive call do not appear. Calls of active or inactive are those of the source. The call rests on the fitted dose curve; in most records, active means well fitted curve in the direction sought with a large enough effect; inconclusive means small, poorly fitted or top-dose-only effect, or another doubt; inactive means no such curve, though single readings can be large; an effect the other way counts as inactive or inconclusive.

Columns and labels:
[1] = qHTS of pediatric cancer cell lines to identify multiple opportunities for drug repurposing: Primary screen for NB1643 cells (AID 1347099); further: nearly all actives have a fitted effect of over 50% in size
Procedure, shortened: (§1)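 500-1,000 cells/well; 5 h pre-incubation 37 °C/5% CO2; compound pinned; 48 h; CellTiter-Glo, 15 min RT; luminescence. MIPE 11-pt from 0.78 nM, NPC 8-pt from 0.59 nM final. Bortezomib 2.3 µM final as positive control.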

[2] = qHTS of pediatric cancer cell lines to identify multiple opportunities for drug repurposing: Primary screen for LAN-5 cells (AID 1347100)
Procedure, shortened: (§2)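 Cells (500-1,000/well) rested 5 h, then received compounds for 48 h; metabolically active cells were measured by CellTiter-Glo luminescence. Final concentrations spanned up to 46 µM (MIPE, 11-point) or 0.59 nM-46 µM (NPC, 8-point) in primary screens, 11-point in follow-ups.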

[3] = qHTS of pediatric cancer cell lines to identify multiple opportunities for drug repurposing: Primary screen for BT-12 cells (AID 1347101); further: nearly all actives have a fitted effect of over 25% in size
Procedure, shortened: as §2

[4] = qHTS of pediatric cancer cell lines to identify multiple opportunities for drug repurposing: Primary screen for Rh18 cells (AID 1347102); further: nearly all actives have a fitted effect of over 65% in size
Procedure, shortened: as §2

[5] = qHTS of pediatric cancer cell lines to identify multiple opportunities for drug repurposing: Primary screen for OHS-50 cells (AID 1347103); further: nearly all actives have a fitted effect of over 40% in size
Procedure, shortened: as §2

[6] = qHTS of pediatric cancer cell lines to identify multiple opportunities for drug repurposing: Primary screen for RD cells (AID 1347104); further: nearly all actives have a fitted effect of over 55% in size
Procedure, shortened: as §1

[7] = qHTS of pediatric cancer cell lines to identify multiple opportunities for drug repurposing: Primary screen for MG 63 (6-TG R) cells (AID 1347105); further: nearly all actives have a fitted effect of over 50% in size
Procedure, shortened: as §1

[8] = qHTS of pediatric cancer cell lines to identify multiple opportunities for drug repurposing: Primary screen for control Hh wild type fibroblast cells (AID 1347106); further: nearly all actives have a fitted effect of over 55% in size
Procedure, shortened: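 Cells (500-1,000/well) in growth media were settled 5 h at 37 degrees C, then given compounds for 48 h. Viability was read as CellTiter-Glo luminescence. Primary runs used MIPE at 11 points (0.78 nM-46 µM) and NPC at 8 points (0.59 nM-46 µM); follow-ups used 11 points.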

[9] = qHTS of pediatric cancer cell lines to identify multiple opportunities for drug repurposing: Primary screen for Rh30 cells (AID 1347107); further: nearly all actives have a fitted effect of over 75% in size
Procedure, shortened: as §2

[10] = qHTS of pediatric cancer cell lines to identify multiple opportunities for drug repurposing: Primary screen for Rh41 cells (AID 1347108); further: nearly all actives have a fitted effect of over 70% in size
Procedure, shortened: as §1

Measured: Potency
Potency means the concentration at half of the fitted maximal effect.

O=C(O)CCNc1cc(N2CCc3ccccc3CC2)nc(-c2ccccn2)n1
active: [1] 11800 nM
inactive: [2] | [3] | [4] | [5] | [6] | [7] | [8] | [9]

Nc1ncnc2c1ncn2[C@@H]1O[C@H](CO)[C@@H](O)[C@@H]1O
active: [1] 833 nM | [2] 1480 nM | [3] 6110 nM | [4] 1870 nM | [5] 3850 nM | [6] 1660 nM | [7] 3720 nM | [10] 2350 nM
inactive: [8]

CS(=O)(=O)c1ccc(C2=C(c3ccccc3)C(=O)OC2)cc1
inactive: [1] | [2] | [3] | [4] | [5] | [6] | [7] | [8] | [9] | [10]

CCOC(=O)[C@@H](N)CCC(=O)N[C@@H](CSCc1ccccc1)C(=O)N[C@@H](C(=O)OCC)c1ccccc1
inactive: [1] | [2] | [3] | [4] | [5] | [6] | [7] | [8] | [9]

Cc1cccc(-c2[nH]c(C(C)(C)C)nc2-c2ccc3c(c2)OCO3)n1
active: [1] 11800 nM | [2] 4180 nM | [3] 7690 nM | [5] 2730 nM | [6] 9350 nM | [10] 1180 nM
inactive: [4] | [7] | [9]

CNC(=O)c1cc(Oc2ccc(NC(=O)Nc3ccc(Cl)c(C(F)(F)F)c3)c(F)c2)ccn1
active: [1] 13200 nM | [2] 20900 nM | [3] 12200 nM | [4] 23500 nM | [5] 10900 nM | [6] 16600 nM | [7] 23500 nM
inactive: [8]

CO[C@H]1/C=C\O[C@@]2(C)Oc3c(C)c(O)c4c(O)c(c(C=NN5CCN(C6CCCC6)CC5)c(O)c4c3C2=O)NC(=O)C(C)=CC=C[C@H](C)[C@H](O)[C@@H](C)[C@@H](O)[C@@H](C)[C@H](OC(C)=O)[C@H]1C
active: [1] 10.5 nM | [2] 1 nM | [3] 137 nM | [4] 118 nM | [5] 193 nM | [6] 209 nM | [7] 590 nM

N[C@@H](CC(=O)N1CCn2c(nnc2C(F)(F)F)C1)Cc1cc(F)c(F)cc1F
inactive: [2] | [3] | [4] | [5] | [6] | [7] | [8] | [9]
active: [1] 11800 nM

CC=C1C2C=C(C)CC1(N)c1ccc(=O)[nH]c1C2 (stereo not drawn)
inactive: [1] | [2] | [3] | [4] | [5] | [6] | [7] | [8] | [9] | [10]

Nc1ccc(-c2ccc3ncc4ccc(=O)n(-c5cccc(C(F)(F)F)c5)c4c3c2)cn1
active: [1] 418 nM | [2] 29.6 nM | [3] 3430 nM | [4] 148 nM | [5] 6.9 nM | [6] 235 nM | [7] 0.9 nM | [9] 1660 nM

COc1nccc(-c2c(-c3ccc(F)cc3)ncn2C2CCC(O)CC2)n1 (stereo not drawn)
inactive: [1] | [2] | [3] | [4] | [5] | [6] | [7] | [8] | [10]

O=C(O)C1=CC(O)C(O)[C@H](O)C1 (stereo partly drawn)
inactive: [1] | [2] | [3] | [4] | [5] | [6] | [7] | [8] | [9] | [10]

CC(C)c1c(C(=O)Nc2ccccc2)c(-c2ccccc2)c(-c2ccc(F)cc2)n1CC[C@H](O)C[C@@H](O)CC(=O)O
inactive: [2] | [6] | [8]
active: [1] 20900 nM | [3] 5440 nM | [4] 20900 nM | [5] 19300 nM | [7] 14800 nM

CN(C)CCN(C)C(=O)c1ccc(NC(=O)Nc2ccc(-c3nc(N4CCOCC4)c4ccn(CC(F)(F)F)c4n3)cc2)cc1
active: [1] 418 nM | [2] 2640 nM | [3] 3060 nM | [4] 187 nM | [5] 43.2 nM | [6] 372 nM | [7] 187 nM | [8] 52.6 nM | [10] 166 nM

CCOC(=O)N1CCN([N+]([O-])=NOc2cc(ON=[N+]([O-])N3CCN(C(=O)OCC)CC3)c([N+](=O)[O-])cc2[N+](=O)[O-])CC1
inactive: [1] | [2] | [3] | [4] | [5] | [6] | [7] | [8] | [9] | [10]

COc1nc(C)cnc1NS(=O)(=O)c1cccnc1-c1ccc(-c2nnco2)cc1
inactive: [1] | [2] | [3] | [4] | [5] | [6] | [7] | [8] | [9] | [10]

CC(NCCc1ccc(O)cc1)C(O)c1ccc(O)cc1 (stereo not drawn)
inactive: [1] | [2] | [3] | [4] | [5] | [6] | [7] | [8] | [9]
